The text below walks through data of PubChem BioAssay AID429 (Emory University Molecular Libraries Screening Center, 2006).

Among all 64,000 compounds or so, about 220 (0.34%) were called active. Shown is part of a subset that was picked to be rich in actives. Unmarked numbers belong to inactive results.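 How the source made its calls: active means inhibition above 50%; inactive means the rest.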

For the assay, the target named is Heat shock protein HSP 90-alpha (Homo sapiens) (UniProt P07900). The assay can be described thus: tumor Hsp90 inhibitors, primary screen, cell lysate, fluorescence polarization, NCI-N417 lysate (AID 429).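 Further: 0% = tracer plus lysate wells and 100% = tracer alone without lysate.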 Particulars: NCI-N417 lysate Hsp90, Cy3B-geldanamycin FP displacement; at 30 µM; hits give high values. On the technique in general: Fluorescence polarisation rises when a labelled molecule tumbles more slowly, as on binding a larger partner.
As to `CN(C)c1nc(N)nc(CSc2nnnn2-c2cccc3ccccc23)n1`, the inhibition was -1.24%.

With `Cn1c(=O)[nH]c(=O)c2c1nc(Br)n2CCCCSc1nc2ccccc2o1`, the inhibition is 2.94%.

With `O=c1cc(CSc2ccccn2)nc(N2CCN(c3ccccc3)CC2)[nH]1`, the inhibition was -2.49%.

As to `CCCn1cc(SCC(N)=O)c2ccccc21`, the inhibition was -4.04%.

Consider `COc1cccc(C2/C(=C(/O)c3ccc(F)cc3)C(=O)C(=O)N2CCN(C)C)c1` (stereo unspecified), for which the inhibition was -1.56%.

With `CS(=O)(=O)N1CCCC(C(=O)N2CCOCC2)C1` (stereo unspecified), the inhibition was -0.69%.

For the compound `COc1ccc(-c2nc(CS(=O)CC(=O)N3CCc4ccccc4C3)c(C)o2)cc1` (stereo unspecified), the inhibition is 0.64%.

Consider `CCOC(=O)C1=C(CC)Nc2ccccc2N=C1NC(=O)c1cccc(S(=O)(=O)N2CCCC2)c1`, for which the inhibition is -3.82%.

Turning to `O=C(Nc1ccn(Cc2ccc(F)cc2)n1)c1ccncc1`, the inhibition was -2.29%.

In the case of `Cc1nn(-c2ccccc2)c(CC(C)(C)C(=O)O)c1C(=O)O`, the inhibition is 0.74%.

On to `COc1cc(C2C(C(=O)Nc3ccc(F)cc3)=C(C)Nc3nc(CCCO)nn32)cc(OC)c1OC` (stereo unspecified), for which the inhibition was -1.54%.

Regarding `CCN(CC)C(=O)CSc1nnc(-c2ccc(S(=O)(=O)NCc3ccccc3Cl)cc2)o1`, the inhibition is 1.83%.

In the case of `CC(=O)Oc1cccc(N2C(=O)CC(Nc3ccc(N4CCOCC4)cc3)C2=O)c1` (stereo unspecified), the inhibition was 10.2%.

In the case of `Cc1ccc(S(=O)(=O)N(C)CC(=O)NC2CCCC2)cc1`, the inhibition was -0.25%.

In the case of `COc1cccc(Nc2ncccc2C(=O)O)c1`, the inhibition is 1.09%.

Regarding `CC(C)C1C2=C(CC(C)(C)CC2=O)ON1c1ccccc1` (stereo unspecified), the inhibition is -1.36%.

As for `Cc1cc(C(F)(F)F)n2ncc(-c3ccccc3)c2n1`, the inhibition was -3.41%.

For `CC1CC2C3CCC4=CC(=O)C=C[C@]4(C)[C@@]3(F)[C@@H](O)C[C@]2(C)[C@@]1(O)C(=O)CO` (stereo partly specified), the inhibition was 0.93%.

With `COC1(C2=NCCN2)COc2ccccc2O1` (stereo unspecified), the inhibition is 1.52%.

Regarding `Cc1ccc(N2CCN(c3ccc(C)cc3)C2c2ccccn2)cc1`, the inhibition was 0.05%.

For the compound `CCN(CC)S(=O)(=O)c1cccc(C(=O)Nc2cc(C)nn2-c2nc(C)cc(C)n2)c1`, the inhibition is -2.41%.

As to `CCOC(=O)/C=c1\s/c(=C\c2ccccc2OC)c(=O)n1CC(=O)N1CCOCC1`, the inhibition is -5.13%.

Turning to `COc1ccc(Cn2cccc(NC(=O)Nc3ccc(C#N)cc3)c2=O)cc1`, the inhibition was -1.69%.

With `COc1cc(OC)cc(-c2nc3nc(C)c(CCC(=O)NCc4ccco4)c(C)n3n2)c1`, the inhibition is 1.84%.

Consider `CCOC(=O)Nc1ccc2c(c1)N(C(=O)CN1CCN3CCCC3C1)c1ccccc1CC2` (stereo unspecified), for which the inhibition was -6.22%.

On to `CC(C)n1c(NCc2c[nH]c3ccccc23)nc2ccccc21`, for which the inhibition was 1.28%.

Regarding `COc1nc(Oc2ccc(=O)n(C)n2)nc(N(C)C)n1`, the inhibition was -0.95%.

Turning to `N#C/C(=C\c1ccc(O)c(O)c1)C(=O)NCc1ccccc1`, the inhibition was 77.1% (active).

For `CC(=O)Oc1cc2c(C(=O)NCCN3CCOCC3)c(C)oc2c2ccccc12`, the inhibition is 91% (active).

`CCn1cc(C(=O)N2CC=C(c3ccccc3)CC2)c(=O)c2ccc(C)nc21`: the inhibition was -3.28%.

In the case of `O=C(CC1N=C2c3ccccc3N=C(SCc3ccccc3Cl)N2C1=O)NCc1ccco1` (stereo unspecified), the inhibition was -7.5%.

Turning to `O=C(CCCCn1c(=O)[nH]c2ccccc2c1=O)NCc1ccc2c(c1)OCO2`, the inhibition was -3.39%.

For `CS(=O)(=O)c1ccc2nc(NC(=O)CN3CCCCCC3)sc2c1`, the inhibition is -0.64%.

`Cc1ccc(C)c(NC(=O)C2CC(=O)N(C(C)C)C2)c1` (stereo unspecified): the inhibition was -3.18%.

As for `COc1cccc(NC(=O)C(C)Oc2ccccc2)c1` (stereo unspecified), the inhibition was 86.4% (active).

Turning to `O=C(c1ccco1)N1CCN(C(=O)C2CC(c3ccc(Cl)c(Cl)c3)=NO2)CC1` (stereo unspecified), the inhibition was -2.91%.

Take `Cc1ccc(-c2nnc(SC(C)C#N)n2N)cc1` (stereo unspecified): the inhibition is 2.26%.

Turning to `CCCCc1nc2ccccc2c(NC(=O)CN2CCN(C)CC2)c1CCC`, the inhibition was -1.26%.

For `C=C(C)c1cccc(C(C)(C)NC(=O)N2CCN(c3ncccn3)CC2)c1`, the inhibition is 1.26%.

Turning to `CCNc1nc(N)nc(Oc2ccc(OCC)nn2)n1`, the inhibition is -5.57%.

With `CCCn1c(=O)c2ccccc2n2c(SCC(=O)/C(C#N)=C(\C)N)nnc12`, the inhibition is -5.05%.

With `CCC/C(O)=C1\C(=O)CC(C)(C)CC1=Nc1ccccc1OC`, the inhibition was -4.54%.

Turning to `CN(C)CCOC(=O)C(c1ccccc1)C1(O)CCCC1` (stereo unspecified), the inhibition was -3.68%.

For `NC1CCN(O)C1=O` (stereo unspecified), the inhibition is -1.33%.

Take `COc1ccc(C2CC(c3ccc(C)cc3)Nc3ncnn32)cc1` (stereo unspecified): the inhibition was -1.24%.

Regarding `Cc1ccc(C)c(NS(=O)(=O)c2cc(Br)cnc2N)c1`, the inhibition is 0.39%.

As for `CCCN(CCc1ccccc1)C1CCc2c(O)cccc2C1` (stereo unspecified), the inhibition was -0.71%.

On to `CC1CCN(Cc2nc3c(c(=O)n(C)c(=O)n3C)n2Cc2cccc3ccccc23)CC1`, for which the inhibition was -1.11%.

Turning to `Cc1ccc(S(=O)(=O)N2CCCC2CO)cc1` (stereo unspecified), the inhibition was -1.22%.

As to `CCc1ccc(N(CC)c2ncnc3nc[nH]c23)cc1`, the inhibition is -2.13%.

On to `Oc1ccc(Cn2cc[nH]c2=S)cc1`, for which the inhibition is -2.1%.

Turning to `O=C(CCN1C(=O)c2ccccc2C1=O)NCCN1CCOCC1`, the inhibition was -1.37%.

Turning to `Cc1[nH]c2ccccc2c1C(=O)CSCC(=O)O`, the inhibition was -2.89%.

In the case of `O=C(Nc1ccccc1-c1nnn(CC(=O)N2CCN(c3ccccc3)CC2)n1)c1cccs1`, the inhibition is 0.39%.

Regarding `O=C(O)CCC(=O)Nc1ccc(N2CCOCC2)cc1`, the inhibition is 8.24%.

With `O=C(Nc1nsc(-c2ccccc2)n1)c1ccncc1`, the inhibition is 1.14%.

In the case of `O=C(CCC(=O)OCC(F)(F)C(F)F)NCc1ccccc1`, the inhibition was -3.91%.

Consider `NC(=O)Cn1c(=O)oc2ccccc21`, for which the inhibition was 2.54%.

For `O=C(NCCc1ccc(Cl)cc1)C1CC(=O)N(C2CCCCC2)C1` (stereo unspecified), the inhibition was -0.35%.

For `C=CCn1c(N)c(C(=O)OCC(C)C)c2nc3ccccc3nc21`, the inhibition is 65.5% (active).

Turning to `COc1cccc(NC(=O)c2ccccc2SC)c1`, the inhibition is -1.59%.

For the compound `CC(=O)C1=C(O)C(=O)N(c2ccc(S(N)(=O)=O)cc2)C1c1ccccc1F` (stereo unspecified), the inhibition was -1.25%.

As to `O=c1cc(-c2ccccc2)[nH]c2nc(Cl)ccc12`, the inhibition was -1.33%.

For the compound `COc1cc(Cl)cc(C2NC(=O)NC(C)=C2C(=O)NCc2ccccc2)c1O` (stereo unspecified), the inhibition is -1.82%.

With `CCOc1ccccc1N(CC(=O)NC1CCCCC1)C(=O)CCCC(=O)Nc1ccccn1`, the inhibition was -0.59%.

On to `COc1ccc(-c2nc(CS(=O)CC(=O)NCc3ccccn3)c(C)o2)cc1` (stereo unspecified), for which the inhibition was 71.4% (active).

For the compound `O=C1c2oc3ccc(Br)cc3c(=O)c2C(c2cccc(F)c2)N1CCO` (stereo unspecified), the inhibition was -0.86%.

`O=S(=O)(NCC1CCCO1)c1ccc2ccccc2c1` (stereo unspecified): the inhibition was -3.52%.

`O=c1cc(CSc2ccc(Cl)cc2)nc(N2CCOCC2)[nH]1`: the inhibition was -2.37%.

As for `NC(=O)C1=CN(C2OC(COP(=O)(O)OP(=O)(O)OC[C@H]3O[C@@H](n4cnc5c(N)ncnc54)C(OP(=O)(O)O)[C@H]3O)C(O)C2O)C=CC1` (stereo partly specified), the inhibition is -0.66%.

On to `O=C(NC1CCCCC1)N1CCc2[nH]c3ccccc3c2C1`, for which the inhibition was -4.69%.

For `CCCC(=O)N(CCc1ccccc1)Cc1nc2ccccc2c(=O)[nH]1`, the inhibition was -3.96%.

Regarding `O=C(Nn1cnc2ccccc2c1=O)c1ccc(F)cc1Cl`, the inhibition was -2.64%.

In the case of `CCCn1c(=O)c2[nH]c(-c3ccc(OCC(=O)NCCN)cc3)nc2n(CCC)c1=O`, the inhibition was -4.59%.

Turning to `COc1cc2c(cc1OC)C(c1ccncc1)CC(=O)N2` (stereo unspecified), the inhibition is -0.47%.

As for `Cc1ccc(F)cc1NC(=O)Cc1nn(C)c(=O)c2ccccc12`, the inhibition was -2.07%.

As to `O=C(c1ccccc1)c1ccc2nc(N3CCCCC3)c3nncn3c2c1`, the inhibition is -6.65%.

With `Cc1c(C(=O)OCC(=O)N(CCC#N)c2ccccc2)oc2c1ccc1ccccc12`, the inhibition is 0.74%.

Turning to `Cc1ccnc(N2C(=O)c3ccccc3C2Nc2ccc3c(c2)OCCO3)c1` (stereo unspecified), the inhibition was 1.75%.

As for `CCCc1nc2ccccc2c(=O)n1/N=C/c1ccc(O)c(O)c1`, the inhibition was 70.7% (active).

Consider `CN(c1ccc(C(=O)NCCC2=CCCCC2)cc1)S(C)(=O)=O`, for which the inhibition was -2.17%.

Turning to `Cc1coc2c(O)cc3c(c12)OC1(N2CCCCC2)C(=O)NCCCC31` (stereo unspecified), the inhibition is 96.8% (active).

For `CCOc1cc(CO)ccc1OCC(=O)N1CCCCC1`, the inhibition is 1.83%.

`COc1ccc(-n2c(SCC(=O)NCc3cccs3)nnc2-c2ccoc2C)cc1`: the inhibition was -1.94%.

For `C=CCNc1ncnc2ccc(Br)cc12`, the inhibition was -2.85%.

For `O=C(NCCCN1CCN(Cc2ccccc2)CC1)C1CCN(S(=O)(=O)N2CCCC2)CC1`, the inhibition was -1.77%.

On to `COc1ccc(CNC2CCCCC2)cc1`, for which the inhibition was -2.8%.

With `CCOC(=O)N1CCN(C(=O)c2nn(-c3ccc(C)cc3)c(=O)c3c2c2ccccc2n3C)CC1`, the inhibition was -3.87%.

As to `CCC(CC)C(=O)Nc1cc(C(=O)OC)cc(C(=O)OC)c1`, the inhibition is -13.5%.

For the compound `COc1cc(N=C2C=CC(=O)C=C2)c2ncccc2c1`, the inhibition was 3.25%.

Regarding `COC(=O)Cc1csc(Nc2c(C)n(C)n(-c3ccccc3)c2=O)n1`, the inhibition is -1.47%.

Take `CCC1(C)CC(=O)NC1=O` (stereo unspecified): the inhibition is 0.1%.

In the case of `CC1CN(c2cc(=O)n(-c3cccc(Br)c3)c(=O)[nH]2)CC(C)O1` (stereo unspecified), the inhibition is 1.65%.

Regarding `CS(=O)(=O)NCc1ccc(C(=O)NCc2ccccc2)cc1`, the inhibition was -1.87%.

As for `CC(c1cccnc1)N(CCN(C)C)C(=O)Nc1ccc(Cl)c(Cl)c1` (stereo unspecified), the inhibition was -1.45%.

Take `Cc1cc(C)nc(SCc2nnc(SCC(=O)OC3CCCCC3)o2)n1`: the inhibition was -0.1%.
